# Measurements as given in PubChem BioAssay.
# Calls of active or inactive are those of the source.
# Experiments:
# [1] = tested on: Plasmodium falciparum Sir2 (PF13_0152, Sir2A); experiment: pfSir2 binders on small-molecule microarrays, primary screen, biochemical, small-molecule microarray, 635 nm fluorescence (AID 1098); details: small-molecule microarray binding, fluorescence 635 nm; higher = more signal;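 further: score merges spot fluorescence intensity with its signal-to-noise ratio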
# [2] = small-molecule microarray binders of probe aDKK1, primary screen, biochemical, biotinylated probe, 635/667 nm fluorescence (AID 1099); details: higher = more signal;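 further: score merges 667nm spot fluorescence with signal to noise across triplicate slides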
# [3] = small-molecule microarray binders of probe aCHRDL2, primary screen, biochemical, biotinylated probe, 635/667 nm fluorescence (AID 1100); details: higher = more signal
# [4] = splicing luciferase reporter signal modulators, primary screen, spliceosome inhibition project, cell-based, HEK293, splice +/- reporter (AID 1101); details: luminescence, 24 h, higher = more signal, called active from +8 up or from −8 down;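 further: HEK293 cells carrying a splicing-competent luciferase reporter gene; test concentration not given here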
# [5] = molecular target: Fibroblast growth factor 10 (Homo sapiens) (UniProt O15520); experiment: FGF10 binders on small-molecule microarrays, primary screen, biochemical, small-molecule microarray, 635 nm fluorescence (AID 1102); details: FGF10 binding, fluorescence 635 nm, higher = more signal
# [6] = tested on: glycogen synthase kinase-3 (GSK3A per assay name; protocol says GSK3B); experiment: GSK3 binders on small-molecule microarrays, primary screen, biochemical, small-molecule microarray, 635 nm fluorescence, GSK3A (AID 1103); details: small-molecule microarray binding, fluorescence 635 nm; higher = more signal; further: the record names both GSK3A and GSK3B
# [7] = molecular target: Epidermal growth factor receptor (Homo sapiens) (UniProt P00533); experiment: EGFR binders on small-molecule microarrays, primary screen, biochemical, small-molecule microarray, 635 nm fluorescence (AID 1104); details: EGFR binding, higher = more signal;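 further: score merges 667 nm emission intensity with spot signal to noise over triplicate slides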
# [8] = molecular target: Follistatin-related protein 3 (Homo sapiens) (UniProt O95633); experiment: FSTL3 binders on small-molecule microarrays, primary screen, biochemical, small-molecule microarray, 635 nm fluorescence (AID 1105); details: FSTL3 binding, higher = more signal;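 further: score merges emission near 667 nm and signal to noise per printed spot across three slides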
# [9] = molecular target: Dickkopf-related protein 1 (Homo sapiens) (UniProt O94907); experiment: DKK1 binders on small-molecule microarrays, primary screen, biochemical, small-molecule microarray, 635 nm fluorescence scan (AID 1106); details: DKK1 binding, higher = more signal;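 further: score merges emission near 667 nm with signal to noise over three replicate slides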
# [10] = tested on: Inhibin beta A chain (activin A); experiment: INHBA (activin A) binders on microarrays, primary screen, biochemical, small-molecule microarray, 635 nm fluorescence scan (AID 1107); details: small-molecule microarray binding, higher = more signal;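 further: mouse activin A protein probed at 4.33 µg/mL on printed slides; score merges bound-protein fluorescence near 667 nm with spot signal-to-noise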
# [11] = tested on: Human papillomavirus type 1a protein E7 (residues 44-93); experiment: HPV1a E7 fragment binders on microarrays, primary screen, biochemical, small-molecule microarray, residues 44-93, 635 nm fluorescence (AID 1108); details: small-molecule microarray binding, fluorescence 635 nm; higher = more signal;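 further: E7 fragment applied at 1 µg/mL in TBST for 1 h at 4 C; score combines spot fluorescence with its signal to noise ratio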
# [12] = modulators of HCV replicon luciferase signal, primary screen, HCV replication inhibitor project, Huh7 cells, luciferase reporter (AID 1109); details: 48 h, higher = more signal;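 further: huh7 hepatoma cells harbouring a luciferase neomycin HCV replicon reporter; luciferase luminescence as measure of HCV replicon replication; test concentration not given here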
# [13] = molecular target: Left-right determination factor 2 (Homo sapiens) (UniProt O00292); experiment: LEFTY2 binders on small-molecule microarrays, primary screen, biochemical, small-molecule microarray, 635 nm fluorescence scan (AID 1110); details: LEFTY2 binding, higher = more signal
# [14] = molecular target: Calmodulin-1 (Homo sapiens) (UniProt P0DP23); experiment: CALM1 binders on microarrays, EGTA buffer, profiling panel, biochemical, small-molecule microarray, Cy5-labelled CALM1 (AID 1111); details: Cy5-CALM1 binding fluorescence, higher = more signal;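 further: labelled calmodulin applied in Tris saline Tween buffer holding calcium plus EGTA and DTT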
# [15] = molecular target: Calmodulin-1 (Homo sapiens) (UniProt P0DP23); experiment: calcium-bound CALM1 binders on microarrays, profiling panel, artefact control for SMM control-protein annotation, biochemical, small-molecule microarray, Cy5-labelled CALM1, plus calcium (AID 1112); details: Cy5-CALM1 binding fluorescence, higher = more signal;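 further: score merges spot fluorescence with signal to noise from triplicate slides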
# [16] = small-molecule microarray binders of probe aWnt5a, primary screen, biochemical, biotinylated probe, 635/667 nm fluorescence (AID 1113); details: higher = more signal;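 further: score merges 667 nm fluorescence intensity with signal-to-noise per printed feature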
# [17] = small-molecule microarray binders of probe aShh, primary screen, biochemical, biotinylated probe, 635/667 nm fluorescence (AID 1114); details: higher = more signal;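 further: probe is biotin-labelled aShh protein from a stem cell growth factor screen; measures binding of labelled protein to compounds printed on the slide; score merges feature fluorescence at 667 nm with signal-to-noise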
# [18] = small-molecule microarray binders of probe aNog, primary screen, biochemical, biotinylated probe, 635/667 nm fluorescence (AID 1115); details: higher = more signal;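 further: probe is biotinylated aNog protein used at 0.15 µg/mL for 1 h at 4 C; z-score combines 667 nm fluorescence of each spot with its signal to noise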
# [19] = molecular target: Torsin-1A-interacting protein 1 (Homo sapiens) (UniProt Q5JTV8); experiment: LAP1 binders from COS7 cell lysate, primary screen, small-molecule microarray, 635/667 nm fluorescence (AID 1116); details: COS7-hLAP1 lysate binding, 635 nm fluorescence, higher = more signal
# [20] = molecular target: Alpha-bungarotoxin (Bungarus multicinctus) (UniProt P60615); experiment: alpha-bungarotoxin binders on microarray, profiling panel, artefact control for SMM control protein annotation, biochemical, small-molecule microarray, Alexa647 label, 635/667 nm fluorescence (AID 1117); details: alpha-BTX-A647 binding fluorescence, higher = more signal
# Chain of Alpha-bungarotoxin (Bungarus multicinctus) (P60615 whole entry, looked up): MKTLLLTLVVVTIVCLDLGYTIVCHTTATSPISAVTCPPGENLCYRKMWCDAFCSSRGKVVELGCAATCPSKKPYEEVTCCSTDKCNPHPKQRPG
# Chain of Torsin-1A-interacting protein 1 (Homo sapiens) (Q5JTV8 whole entry, looked up): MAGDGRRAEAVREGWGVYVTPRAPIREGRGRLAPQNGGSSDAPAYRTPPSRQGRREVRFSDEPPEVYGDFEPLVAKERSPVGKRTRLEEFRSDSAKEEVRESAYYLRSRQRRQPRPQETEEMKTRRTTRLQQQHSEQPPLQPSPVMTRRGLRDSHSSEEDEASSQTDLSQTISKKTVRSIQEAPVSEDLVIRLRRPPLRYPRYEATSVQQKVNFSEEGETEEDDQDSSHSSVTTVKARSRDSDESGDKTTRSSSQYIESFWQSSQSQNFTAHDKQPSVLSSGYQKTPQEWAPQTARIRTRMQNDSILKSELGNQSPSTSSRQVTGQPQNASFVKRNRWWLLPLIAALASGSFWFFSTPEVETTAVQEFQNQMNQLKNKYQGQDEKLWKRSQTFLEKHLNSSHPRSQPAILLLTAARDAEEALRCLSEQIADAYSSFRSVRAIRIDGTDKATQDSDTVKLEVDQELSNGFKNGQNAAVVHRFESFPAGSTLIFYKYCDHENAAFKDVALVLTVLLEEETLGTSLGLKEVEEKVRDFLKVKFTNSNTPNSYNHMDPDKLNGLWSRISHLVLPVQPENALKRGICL
# Chain of Dickkopf-related protein 1 (Homo sapiens) (O94907 whole entry, looked up): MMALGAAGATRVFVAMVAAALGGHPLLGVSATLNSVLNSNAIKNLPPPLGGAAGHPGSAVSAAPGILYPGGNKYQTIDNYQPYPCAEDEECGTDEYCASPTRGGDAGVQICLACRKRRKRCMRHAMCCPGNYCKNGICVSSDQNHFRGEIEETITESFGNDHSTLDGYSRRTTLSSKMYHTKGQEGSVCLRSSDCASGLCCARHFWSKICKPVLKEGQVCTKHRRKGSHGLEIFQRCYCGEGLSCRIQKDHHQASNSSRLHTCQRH
# Chain of Fibroblast growth factor 10 (Homo sapiens) (O15520 whole entry, looked up): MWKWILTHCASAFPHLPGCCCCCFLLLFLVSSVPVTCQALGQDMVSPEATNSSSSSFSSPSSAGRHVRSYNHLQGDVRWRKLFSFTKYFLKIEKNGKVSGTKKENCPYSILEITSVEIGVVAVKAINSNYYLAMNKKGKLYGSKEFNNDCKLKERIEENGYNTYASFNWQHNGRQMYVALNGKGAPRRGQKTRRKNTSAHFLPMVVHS
# Chain of Follistatin-related protein 3 (Homo sapiens) (O95633 whole entry, looked up): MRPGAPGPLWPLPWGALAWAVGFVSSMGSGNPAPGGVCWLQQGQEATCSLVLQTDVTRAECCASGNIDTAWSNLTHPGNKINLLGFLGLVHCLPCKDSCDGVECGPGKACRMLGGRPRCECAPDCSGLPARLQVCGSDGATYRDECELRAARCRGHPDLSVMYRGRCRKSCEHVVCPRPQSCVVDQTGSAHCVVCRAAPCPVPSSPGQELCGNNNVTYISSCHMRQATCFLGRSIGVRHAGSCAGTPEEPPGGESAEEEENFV
# Chain of Epidermal growth factor receptor (Homo sapiens) (P00533 whole entry, looked up): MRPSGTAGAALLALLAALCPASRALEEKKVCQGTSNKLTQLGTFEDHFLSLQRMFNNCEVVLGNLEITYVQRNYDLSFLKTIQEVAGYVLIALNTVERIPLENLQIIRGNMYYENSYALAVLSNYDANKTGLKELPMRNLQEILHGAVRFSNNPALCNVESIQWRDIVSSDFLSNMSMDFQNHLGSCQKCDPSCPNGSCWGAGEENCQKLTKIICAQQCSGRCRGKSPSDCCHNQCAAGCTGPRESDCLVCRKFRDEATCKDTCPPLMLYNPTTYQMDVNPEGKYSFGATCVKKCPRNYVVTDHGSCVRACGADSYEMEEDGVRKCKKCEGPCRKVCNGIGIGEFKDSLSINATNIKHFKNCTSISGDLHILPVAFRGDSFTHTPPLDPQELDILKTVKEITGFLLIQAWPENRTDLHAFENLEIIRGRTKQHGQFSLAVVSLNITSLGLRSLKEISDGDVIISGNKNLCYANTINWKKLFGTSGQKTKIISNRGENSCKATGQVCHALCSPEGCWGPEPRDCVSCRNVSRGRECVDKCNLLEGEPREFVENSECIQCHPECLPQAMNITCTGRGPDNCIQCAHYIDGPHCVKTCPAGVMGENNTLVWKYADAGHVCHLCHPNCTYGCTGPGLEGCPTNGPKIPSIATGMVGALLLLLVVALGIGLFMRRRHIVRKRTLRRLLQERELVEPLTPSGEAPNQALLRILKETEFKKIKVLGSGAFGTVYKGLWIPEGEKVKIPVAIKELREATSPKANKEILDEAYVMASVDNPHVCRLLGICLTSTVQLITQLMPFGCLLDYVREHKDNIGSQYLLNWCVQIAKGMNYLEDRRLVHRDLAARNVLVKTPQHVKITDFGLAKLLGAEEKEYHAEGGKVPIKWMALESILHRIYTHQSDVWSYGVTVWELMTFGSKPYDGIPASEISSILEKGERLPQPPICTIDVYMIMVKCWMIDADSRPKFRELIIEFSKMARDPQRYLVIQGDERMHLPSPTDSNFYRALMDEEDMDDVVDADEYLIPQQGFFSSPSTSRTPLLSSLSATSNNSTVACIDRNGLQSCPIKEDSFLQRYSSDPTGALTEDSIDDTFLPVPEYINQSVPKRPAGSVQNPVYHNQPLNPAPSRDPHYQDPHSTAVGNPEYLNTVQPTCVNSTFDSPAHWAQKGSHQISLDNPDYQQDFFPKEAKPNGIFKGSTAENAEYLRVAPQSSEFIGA
# Chain of Left-right determination factor 2 (Homo sapiens) (O00292 whole entry, looked up): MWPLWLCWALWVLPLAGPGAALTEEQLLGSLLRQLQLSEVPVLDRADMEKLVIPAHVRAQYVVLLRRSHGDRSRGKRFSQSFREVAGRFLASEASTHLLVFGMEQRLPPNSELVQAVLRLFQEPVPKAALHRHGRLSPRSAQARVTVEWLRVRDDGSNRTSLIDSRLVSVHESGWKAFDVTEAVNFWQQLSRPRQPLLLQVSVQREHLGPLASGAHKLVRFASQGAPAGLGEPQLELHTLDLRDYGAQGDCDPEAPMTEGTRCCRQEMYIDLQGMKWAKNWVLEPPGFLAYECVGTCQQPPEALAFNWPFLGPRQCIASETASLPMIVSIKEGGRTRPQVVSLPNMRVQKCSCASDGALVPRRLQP
SMILES,composite z-score [1],composite z-score [2],composite z-score [3],z-score [4],composite z-score [5],composite z-score [6],composite z-score [7],composite z-score [8],composite z-score [9],composite z-score [10],composite z-score [11],z-score [12],composite z-score [13],composite z-score [14],composite z-score [15],composite z-score [16],composite z-score [17],composite z-score [18],composite z-score [19],composite z-score [20]
O=C1[C@H]2[C@H]3[C@H](O)[C@H](O)CC(=NOC[C@@H](O)COCc4ccco4)[C@H]3CC[C@H]2C(=O)N1c1cccc(Oc2ccccc2)c1,0.846,-0.317,0.166,-0.716 (inactive),-0.86,-0.686,-0.249,-0.65,-0.547,0.624,-0.496,0.126,-1.1,-0.876,-0.344,-0.0792,-0.138,-0.0671,0.103,-0.572
COc1ccc([Si](C)(C)[C@H]2[C@H](CCO)O[C@@]3(C(=O)N(Cc4cccc(NC(=O)[C@H](C)O)c4)c4ccccc43)[C@@H]2C)cc1,1.01,-0.146,-0.026,-2.55 (inactive),1.01,0.738,0.382,0.901,0.507,0.106,1.39,-5.13,0.383,0.922,-0.14,-0.101,0.0144,-0.074,0.798,1.36
CC(=O)O[C@H]1C2=C(C(=O)[C@@H]3O[C@@H]31)[C@H]1C(C)O[C@@H]2[C@@]23C(=O)[C@@H]4O[C@@H]4[C@@H](O)C2=CO[C@H](C)[C@@H]13 (stereo not given in full),0.452,-0.475,-0.62,0.15 (inactive),0.374,-0.0186,0.197,-0.0861,0.326,0.702,-0.667,-2.66,0.552,-1.17,-0.891,-0.101,-0.13,-0.18,-0.25,-0.858
CO[C@H]1O[C@H](CO)[C@@H](OC(=O)Nc2ccc(C#N)cc2)[C@H](OC(=O)c2cc3ccccc3[nH]2)[C@H]1OC(=O)c1cc2ccccc2[nH]1,1.19,0.149,0.19,-0.561 (inactive),0.747,1.16,0.119,0.588,0.295,0.354,1.33,-2.2,0.339,2.07,0.299,-0.206,-0.0769,0.569,2.09,2.63
C=CC[C@@H]1C=C[C@H](ON=Cc2ccc(C(=O)N3[C@H](c4ccc(C)cc4)[C@@H](C)CC[C@H]3C(=O)OC)cc2)[C@@H](CO)O1,0.608,-0.313,-0.422,-0.0467 (inactive),0.59,0.363,0.475,0.609,0.381,0.694,0.792,-1.52,0.432,-0.36,-0.621,-0.148,-0.16,-0.0337,0.0268,-0.255
COC(=O)[C@@]1(Cc2ccccc2)[C@H]2c3cc(C(=O)N4CCCC4)n(Cc4ccccn4)c3C[C@H]2CN1C(=O)c1ccccc1,1.54,1.52,1.31,-2.15 (inactive),1.37,1.3,0.204,1.41,0.166,0.456,1.5,-1.24,0.0043,1.45,0.053,0.752,0.894,2.25,2.42,0.914
COCCOC(=O)N1C(=O)[C@@]2(c3cc(C#CC4(O)CCCCCC4)ccc31)[C@H](c1ccc(OCCO)cc1)N1[C@H](c3ccccc3)[C@H](c3ccccc3)OC(=O)[C@H]1[C@@H]2C(=O)NC[C@H](O)c1ccccc1,0.933,0.0678,0.389,-0.268 (inactive),1.18,1.29,0.258,0.432,0.208,0.527,1.44,-2.32,0.358,1.28,0.311,0.0079,-0.0289,0.385,1.26,2.17
C/C=C\[C@@H](NCc1ccccc1Br)[C@@H](O)Cc1ccccc1,0.556,0.41,1.19,-0.307 (inactive),-1.69,-0.683,-1.37,-1.69,-1.58,0.0067,-0.594,-3.08,-0.472,-0.64,0.0924,-0.12,-0.291,-0.18,-0.541,-0.791
CC(C)=C1C(=O)C(c2ccccc2)=C2CN3C(=O)N(CCc4ccccc4)C(=O)[C@]3(Cc3ccc(F)cc3)[C@H]21,-0.0467,0.993,1.21,0.762 (inactive),-0.625,-0.643,-2.06,-0.655,-1.92,0.51,0.891,-0.864,-1.67,0.327,0.32,0.229,0.0431,-0.761,-0.248,-0.547
CC(C)[Si]1(C(C)C)O[C@@H](c2ccccc2)c2cc(C3CC3)nc(-c3ccccc3)c21,-0.792,-0.276,-0.0652,-0.613 (inactive),-0.0733,-0.248,-0.337,-0.349,-0.568,-1.07,0.503,-0.587,-0.953,-0.0471,-0.239,-0.126,-0.221,-0.368,-0.509,0.181
C=CCC(OC(C)=O)[C@@H]1[C@@H](N(Cc2cc3ccccc3o2)C(=O)Cc2ccc(F)cc2)c2cc(OCCCO)ccc2N1C(=O)Cc1ccc(OC)cc1 (stereo not given in full),-0.144,-0.361,0.102,-0.844 (inactive),0.0509,-1.17,-0.239,-0.0882,-0.191,0.772,-1.07,-1.14,-0.0691,-0.481,-0.435,-0.236,0.14,0.0234,0.158,0.286
CC(C)=CCCC(C)=CCON=C1C[C@@H](O)[C@@H](O)[C@@H]2[C@@H]3C(=O)N(C[C@@H]4CCCO4)C(=O)[C@@H]3CC[C@@H]12,0.998,-0.364,-0.753,0.363 (inactive),1.33,1.29,1.15,1.37,1.37,1.52,1.38,0.398,0.763,-0.599,-1.4,-0.104,-0.243,-0.319,0.101,0.488
